According to the supplement of paper PMC11001985:

Compound: C#CCNC(=O)CCSSCCC(=O)NCCc1ccc(C=O)c(C=O)c1
Assay: lysine labeling ratio R10:1 (500 µM / 50 µM probe), SILAC-ABPP in living cells; higher = lower intrinsic lysine reactivity toward the probe, active = 2 or less
Settings: HeLa; probe concentrations 500 vs 50 µM
Summary of the method: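 Each lysine carries an R value: the filtered median of MS1 peptide ratios of high probe to low probe, with the median then taken over forward and reverse replicates. These came from living SILAC light and heavy HeLa cells in PBS at room temperature labelled with an alkyne-tagged, disulfide-linked lysine probe at 500 µM or 50 µM, in forward and reverse swaps. The lysates were mixed, clicked to biotin-azide, trypsin-digested, captured on neutravidin, released by DTT, alkylated and run by LC-MS/MS on a TIMS-TOF Pro. The highest value allowed is 20.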

Sequence of UniProt Q14980 (Q14980 whole entry): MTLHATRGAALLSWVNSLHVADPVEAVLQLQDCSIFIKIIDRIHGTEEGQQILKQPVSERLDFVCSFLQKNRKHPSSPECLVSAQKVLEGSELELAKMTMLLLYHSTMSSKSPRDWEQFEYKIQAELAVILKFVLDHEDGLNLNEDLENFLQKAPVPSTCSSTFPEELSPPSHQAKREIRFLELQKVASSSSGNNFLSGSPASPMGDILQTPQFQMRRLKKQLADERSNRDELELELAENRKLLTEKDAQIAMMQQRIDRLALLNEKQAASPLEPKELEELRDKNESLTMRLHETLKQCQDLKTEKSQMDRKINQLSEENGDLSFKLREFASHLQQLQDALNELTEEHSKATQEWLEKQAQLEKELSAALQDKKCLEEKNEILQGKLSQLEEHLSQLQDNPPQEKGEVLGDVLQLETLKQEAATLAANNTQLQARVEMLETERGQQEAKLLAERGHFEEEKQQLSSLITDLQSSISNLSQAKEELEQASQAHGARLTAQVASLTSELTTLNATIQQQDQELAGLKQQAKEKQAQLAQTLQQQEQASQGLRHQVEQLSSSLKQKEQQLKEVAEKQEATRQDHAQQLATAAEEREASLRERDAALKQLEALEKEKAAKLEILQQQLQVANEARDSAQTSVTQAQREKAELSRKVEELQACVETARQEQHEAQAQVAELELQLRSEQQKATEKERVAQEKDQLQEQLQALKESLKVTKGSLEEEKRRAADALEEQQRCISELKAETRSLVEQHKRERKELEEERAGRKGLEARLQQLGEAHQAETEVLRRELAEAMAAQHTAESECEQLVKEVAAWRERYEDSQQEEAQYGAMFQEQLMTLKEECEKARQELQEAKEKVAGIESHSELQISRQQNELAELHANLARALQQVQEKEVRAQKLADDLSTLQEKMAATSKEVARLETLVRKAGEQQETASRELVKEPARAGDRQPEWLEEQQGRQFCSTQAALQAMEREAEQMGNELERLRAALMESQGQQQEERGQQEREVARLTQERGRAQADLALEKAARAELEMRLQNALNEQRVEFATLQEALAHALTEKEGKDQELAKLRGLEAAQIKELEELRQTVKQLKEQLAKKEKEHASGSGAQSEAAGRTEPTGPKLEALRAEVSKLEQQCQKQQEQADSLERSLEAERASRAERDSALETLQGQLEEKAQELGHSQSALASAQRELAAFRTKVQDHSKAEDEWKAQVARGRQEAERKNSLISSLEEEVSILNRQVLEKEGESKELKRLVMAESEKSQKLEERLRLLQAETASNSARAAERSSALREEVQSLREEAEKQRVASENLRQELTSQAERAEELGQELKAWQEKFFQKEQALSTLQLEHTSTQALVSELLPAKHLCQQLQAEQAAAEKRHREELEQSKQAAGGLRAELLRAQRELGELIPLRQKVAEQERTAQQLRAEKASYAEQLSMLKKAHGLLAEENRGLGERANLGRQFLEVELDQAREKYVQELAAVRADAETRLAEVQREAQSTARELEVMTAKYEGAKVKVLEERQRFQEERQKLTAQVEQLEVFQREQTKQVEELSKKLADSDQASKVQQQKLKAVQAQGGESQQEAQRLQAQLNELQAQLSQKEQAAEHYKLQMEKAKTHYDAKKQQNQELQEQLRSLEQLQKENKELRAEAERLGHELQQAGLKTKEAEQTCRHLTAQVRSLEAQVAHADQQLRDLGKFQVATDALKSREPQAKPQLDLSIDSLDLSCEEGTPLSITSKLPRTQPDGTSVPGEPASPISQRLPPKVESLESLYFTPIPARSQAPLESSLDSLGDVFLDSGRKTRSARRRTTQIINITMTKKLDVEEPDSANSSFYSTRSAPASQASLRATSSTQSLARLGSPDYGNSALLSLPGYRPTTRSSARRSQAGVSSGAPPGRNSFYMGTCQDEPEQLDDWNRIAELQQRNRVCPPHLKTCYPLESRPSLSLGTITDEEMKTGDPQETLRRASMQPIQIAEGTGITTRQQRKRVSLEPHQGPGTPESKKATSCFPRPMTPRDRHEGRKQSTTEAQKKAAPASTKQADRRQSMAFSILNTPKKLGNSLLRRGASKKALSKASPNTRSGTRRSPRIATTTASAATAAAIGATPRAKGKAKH
Sequence of UniProt P10586 (P10586 whole entry): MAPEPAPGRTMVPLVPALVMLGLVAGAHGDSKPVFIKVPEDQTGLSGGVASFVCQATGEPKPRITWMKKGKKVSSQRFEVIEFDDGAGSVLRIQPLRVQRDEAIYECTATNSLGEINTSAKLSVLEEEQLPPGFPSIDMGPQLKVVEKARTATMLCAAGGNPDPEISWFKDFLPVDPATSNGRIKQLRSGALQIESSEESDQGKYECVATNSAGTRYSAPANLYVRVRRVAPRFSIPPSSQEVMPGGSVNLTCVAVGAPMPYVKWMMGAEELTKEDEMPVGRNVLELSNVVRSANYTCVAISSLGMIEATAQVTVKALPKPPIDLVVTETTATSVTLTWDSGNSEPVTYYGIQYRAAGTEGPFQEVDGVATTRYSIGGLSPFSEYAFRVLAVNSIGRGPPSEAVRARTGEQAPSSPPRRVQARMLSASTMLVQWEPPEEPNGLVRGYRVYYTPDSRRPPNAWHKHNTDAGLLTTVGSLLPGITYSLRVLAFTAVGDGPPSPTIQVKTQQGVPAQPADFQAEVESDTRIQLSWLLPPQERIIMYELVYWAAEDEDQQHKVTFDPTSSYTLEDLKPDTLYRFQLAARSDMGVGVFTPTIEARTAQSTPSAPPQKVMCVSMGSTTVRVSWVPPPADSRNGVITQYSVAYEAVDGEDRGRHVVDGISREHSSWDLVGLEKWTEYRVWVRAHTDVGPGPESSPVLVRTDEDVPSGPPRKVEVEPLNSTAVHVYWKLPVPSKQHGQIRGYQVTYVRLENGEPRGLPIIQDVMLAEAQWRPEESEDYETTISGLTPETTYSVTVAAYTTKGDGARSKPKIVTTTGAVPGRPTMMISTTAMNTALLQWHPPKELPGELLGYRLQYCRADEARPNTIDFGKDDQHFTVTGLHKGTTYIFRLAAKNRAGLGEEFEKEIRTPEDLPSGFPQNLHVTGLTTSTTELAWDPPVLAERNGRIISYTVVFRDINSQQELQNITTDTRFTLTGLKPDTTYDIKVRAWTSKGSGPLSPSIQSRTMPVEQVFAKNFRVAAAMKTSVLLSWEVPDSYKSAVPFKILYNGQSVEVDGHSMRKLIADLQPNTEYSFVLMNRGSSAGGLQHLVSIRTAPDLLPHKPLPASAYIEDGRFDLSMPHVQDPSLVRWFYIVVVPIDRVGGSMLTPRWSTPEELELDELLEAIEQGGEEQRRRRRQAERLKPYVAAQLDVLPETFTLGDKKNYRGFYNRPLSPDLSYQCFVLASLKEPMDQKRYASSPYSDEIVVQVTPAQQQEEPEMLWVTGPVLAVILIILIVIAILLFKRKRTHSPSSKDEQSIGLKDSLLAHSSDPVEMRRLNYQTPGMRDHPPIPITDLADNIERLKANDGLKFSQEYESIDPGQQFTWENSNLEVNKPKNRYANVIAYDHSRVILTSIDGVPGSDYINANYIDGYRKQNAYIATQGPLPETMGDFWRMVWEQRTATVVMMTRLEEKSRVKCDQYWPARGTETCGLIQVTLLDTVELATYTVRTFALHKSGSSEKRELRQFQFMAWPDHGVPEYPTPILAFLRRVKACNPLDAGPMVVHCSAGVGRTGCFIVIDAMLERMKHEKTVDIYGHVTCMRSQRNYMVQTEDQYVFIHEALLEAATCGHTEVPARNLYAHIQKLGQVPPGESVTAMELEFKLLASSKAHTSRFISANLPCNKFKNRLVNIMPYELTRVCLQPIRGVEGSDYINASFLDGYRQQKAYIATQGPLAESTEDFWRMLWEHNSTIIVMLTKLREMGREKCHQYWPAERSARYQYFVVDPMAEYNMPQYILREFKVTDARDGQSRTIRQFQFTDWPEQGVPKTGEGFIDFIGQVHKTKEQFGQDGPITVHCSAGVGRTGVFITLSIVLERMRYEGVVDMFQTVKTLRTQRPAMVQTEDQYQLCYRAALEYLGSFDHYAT
Sequence of UniProt Q14247 (Q14247 whole entry): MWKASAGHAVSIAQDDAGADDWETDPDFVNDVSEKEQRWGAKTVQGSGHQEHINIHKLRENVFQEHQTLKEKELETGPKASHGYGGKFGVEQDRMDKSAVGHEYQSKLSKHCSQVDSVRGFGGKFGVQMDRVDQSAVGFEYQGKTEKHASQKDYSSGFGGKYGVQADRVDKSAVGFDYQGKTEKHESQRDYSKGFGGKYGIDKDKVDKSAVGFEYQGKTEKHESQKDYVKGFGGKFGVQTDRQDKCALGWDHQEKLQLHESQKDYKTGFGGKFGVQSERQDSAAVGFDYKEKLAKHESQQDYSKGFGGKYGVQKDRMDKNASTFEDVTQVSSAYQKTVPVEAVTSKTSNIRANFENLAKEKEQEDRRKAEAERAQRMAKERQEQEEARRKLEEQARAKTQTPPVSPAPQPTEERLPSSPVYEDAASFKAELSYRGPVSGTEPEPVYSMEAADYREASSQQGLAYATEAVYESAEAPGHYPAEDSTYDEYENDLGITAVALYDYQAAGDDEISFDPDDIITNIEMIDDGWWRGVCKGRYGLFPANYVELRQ
Sequence of UniProt Q9NX63 (Q9NX63 whole entry): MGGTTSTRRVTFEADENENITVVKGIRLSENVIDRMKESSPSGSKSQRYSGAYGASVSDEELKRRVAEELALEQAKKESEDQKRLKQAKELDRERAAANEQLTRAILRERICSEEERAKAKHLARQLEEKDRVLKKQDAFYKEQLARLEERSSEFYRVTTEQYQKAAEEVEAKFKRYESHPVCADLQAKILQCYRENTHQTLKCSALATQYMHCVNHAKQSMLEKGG
Sequence of UniProt Q9UII2 (Q9UII2 whole entry): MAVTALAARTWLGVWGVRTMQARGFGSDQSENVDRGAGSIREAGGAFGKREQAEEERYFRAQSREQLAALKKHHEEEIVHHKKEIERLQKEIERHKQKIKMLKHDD
Sequence of UniProt P02656 (P02656 whole entry): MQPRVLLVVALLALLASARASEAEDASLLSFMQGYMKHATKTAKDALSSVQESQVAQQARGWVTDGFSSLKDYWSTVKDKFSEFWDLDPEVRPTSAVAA

Lysine labeling ratio R10:1, active:
NUMA1 (lysine site: K1024) (UniProt Q14980) 1.17
NUMA1 (lysine site: K891) (UniProt Q14980) 1.87
ITGAV (lysine site: K360) (UniProt P06756) 1.23
EEF2 (lysine site: K598) (UniProt P13639) 1.36
HNRNPU (lysine site: K609) (UniProt Q00839) 1.53
CTTN (lysine site: K184) (UniProt Q14247) 1.5
DDX23 (lysine site: K204) (UniProt Q9BUQ8) 0.85
FLNA (lysine site: K1164) (UniProt P21333) 1.16
SAFB2 (lysine site: K829) (UniProt Q14151) 1.92
RCC2 (lysine site: K124) (UniProt Q9P258) 1.8
CHCHD3 (lysine site: K37) (UniProt Q9NX63) 1.57
AHNAK (lysine site: K130) (UniProt Q09666) 1.37
PRDX5 (lysine site: K142) (UniProt P30044) 1.62
TKT (lysine site: K538) (UniProt P29401) 1.86

Lysine labeling ratio R10:1, inactive:
RPL10A (lysine site: K196) (UniProt P62906) 2.81
DSG2 (lysine site: K430) (UniProt Q14126) 6.01
RPL22 (lysine site: K52) (UniProt P35268) 7.72
APOC3 (lysine site: K44) (UniProt P02656) 3.68
ITGB1 (lysine site: K73) (UniProt P05556) 2.27
SPTBN1 (lysine site: K497) (UniProt Q01082) 2.59
SCARB2 (lysine site: K129) (UniProt Q14108) 5.93
LTBR (lysine site: K48) (UniProt P36941) 4.97
UniProt Q15149 (lysine site: K2350) 4.82
UniProt O60462 (lysine site: K755) 2.55
MYH9 (lysine site: K1673) (UniProt P35579) 5.57
GAS1 (lysine site: K137) (UniProt P54826) 3.54
UniProt P05787 (lysine site: K207) 3.47
PPIB (lysine site: K181) (UniProt P23284) 3.57
MSN (lysine site: K360) (UniProt P26038) 2.83
UniProt Q96TA1 (lysine site: K322) 5.91
PTPRF (lysine site: K612) (UniProt P10586) 4.74
RPL22 (lysine site: K80) (UniProt P35268) 2.72
UniProt Q9UII2 (lysine site: K49) 3.39
COL5A1 (lysine site: K605) (UniProt P20908) 2.05
UniProt Q8WXI7 (lysine site: K13985) 7.69
UniProt P62826 (lysine site: K99) 2.78
UniProt P62829 (lysine site: K74) 3.78
PTGFRN (lysine site: K763) (UniProt Q9P2B2) 4.93
UniProt P61160 (lysine site: K381) 2.7
CACNA2D1 (lysine site: K586) (UniProt P54289) 2.9
